# According to article PMC4336329 (PLoS ONE, 2015):
# In all, about 310,000 compounds went through this assay and about 14,000 (4.5%) showed an effect of 50% or more. Effects have a minus sign here. Many of the other results were omitted from the sample, so strong results are more common in it than they were.
# Target: human ether-à-go-go-related gene (hERG) potassium channel (human, UniProt Q12809)
# Test: primary screen, population patch clamp on CHO cells stably expressing hERG; higher = less effect of the substance
# 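Further: peak tail current of the secondary pulse compared with the same well before compound.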
# Chain of human ether-à-go-go-related gene (hERG) potassium channel (Q12809 whole entry, looked up): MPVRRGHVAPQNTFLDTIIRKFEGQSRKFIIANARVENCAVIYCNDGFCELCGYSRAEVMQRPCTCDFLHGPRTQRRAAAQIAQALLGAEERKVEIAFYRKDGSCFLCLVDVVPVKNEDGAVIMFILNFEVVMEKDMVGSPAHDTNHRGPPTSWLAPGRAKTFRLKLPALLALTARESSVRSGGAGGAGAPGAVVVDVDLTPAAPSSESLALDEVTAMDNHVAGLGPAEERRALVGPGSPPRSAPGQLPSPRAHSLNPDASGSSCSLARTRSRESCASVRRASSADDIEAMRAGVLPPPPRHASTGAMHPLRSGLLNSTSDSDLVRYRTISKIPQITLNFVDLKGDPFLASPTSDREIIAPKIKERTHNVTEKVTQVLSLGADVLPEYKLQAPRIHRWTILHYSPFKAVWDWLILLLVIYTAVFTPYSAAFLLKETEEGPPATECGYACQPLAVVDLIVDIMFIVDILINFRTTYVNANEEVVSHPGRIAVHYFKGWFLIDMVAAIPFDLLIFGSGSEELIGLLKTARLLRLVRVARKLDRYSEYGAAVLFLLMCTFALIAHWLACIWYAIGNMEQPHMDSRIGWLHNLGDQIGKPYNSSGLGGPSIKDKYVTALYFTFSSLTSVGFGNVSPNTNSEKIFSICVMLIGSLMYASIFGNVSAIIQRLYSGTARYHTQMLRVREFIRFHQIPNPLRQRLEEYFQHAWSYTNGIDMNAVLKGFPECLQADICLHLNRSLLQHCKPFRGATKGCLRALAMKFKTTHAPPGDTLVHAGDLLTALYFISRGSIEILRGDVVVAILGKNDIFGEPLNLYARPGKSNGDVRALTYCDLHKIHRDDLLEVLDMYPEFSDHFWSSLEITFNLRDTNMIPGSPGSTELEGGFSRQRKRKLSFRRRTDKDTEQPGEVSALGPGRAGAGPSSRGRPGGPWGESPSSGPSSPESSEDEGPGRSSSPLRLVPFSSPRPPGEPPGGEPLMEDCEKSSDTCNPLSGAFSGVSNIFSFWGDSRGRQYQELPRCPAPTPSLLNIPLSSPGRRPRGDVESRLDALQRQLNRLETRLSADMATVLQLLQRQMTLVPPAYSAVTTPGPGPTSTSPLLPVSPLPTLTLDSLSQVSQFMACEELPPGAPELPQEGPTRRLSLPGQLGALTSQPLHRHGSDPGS
row,Structure (SMILES),"hERG current change (%, negative = inhibition) at 10uM"
1,C=CCc1ccc(OCCCNCc2ccccc2)c(OC)c1.O=C(O)C(=O)O,-57.4%
2,O=C(NCC(O)CO)c1csc(Nc2cccc3ccccc23)n1 (centres unmarked),-2.43%
3,CCOc1ccc(CNCc2ccccc2Cl)cc1.Cl,-55.3%
4,COc1ccc(N2CCN(CCOc3ccc4c(C)cc(=O)oc4c3)CC2)cc1,-26.1%
5,CC(C)(C)NC(=O)CCC1COc2ccccc2O1 (centres unmarked),-4.27%
6,O=C(NCc1ccc(F)cc1)c1c2c(nc3ccccc13)CCN(Cc1ccccc1)C2,-22.2%
7,CS(=O)(=O)N(CC(=O)N1CCCC1)c1ccc(OCc2ccccc2)cc1,-15.7%
8,COc1ccc(OC)c(/C=C/C(=O)OCC(=O)NCc2cccs2)c1,17.8%
9,CC1CCCC(NS(=O)(=O)c2cc(Br)cnc2N)C1C (centres unmarked),-8.36%
10,COc1ccccc1CCn1c(N)cc(=O)[nH]c1=O,18.4%
11,CCOc1ccc2oc(C(=O)NCC3CCCO3)c(C)c2c1 (centres unmarked),11%
12,CC(C)(C)C(=O)OCCn1c(=O)c2cc3c(=O)n(CCOC(=O)C(C)(C)C)c(=O)c3cc2c1=O,25.5%
13,Cc1cc(C)c(OCC(=O)NCC(c2ccco2)N2CCCCC2)c(C)c1 (centres unmarked),-52.1%
14,O=C(O)c1ccc(Cl)c(S(=O)(=O)N(Cc2ccccc2)c2ccccc2)c1,7.76%
15,CCn1c(COc2ccc(=O)n(-c3ccccc3)n2)nnc1SCc1ccccc1C,-65.4%
16,COc1cc(/C=C/CO)cc(OC)c1OC/C=C(\C)CCC=C(C)C,1.34%
17,O=C(NC1CC1)c1cc(-c2ccc(Br)cc2)nc2ccccc12,0.545%
18,COc1cc(CNc2ccc(N3CCOCC3)c(C(=O)O)c2)ccc1OCC(N)=O,-6.95%
19,O=C1C=C(c2ccc(F)cc2OCc2ccccc2)C[C@@H](c2ccc(Cl)cc2)C1,6.91%
20,COc1ccc(S(=O)(=O)N2CCOCC2)cc1NC(=O)CSc1cccc[n+]1[O-],-3%
21,CC(=O)c1c(C(C)=O)c(C)n(Cc2ccc3c(c2)OCO3)c1C,-9.41%
22,Cc1cccc(N2CCN(C(=O)Cn3nc(Cc4ccncc4)c4ccccc4c3=O)CC2)c1C,-61.3%
23,CCc1nn(CCCC(=O)NCc2ccco2)c(=O)c2cc3occc3n12,-14%
24,CN(c1ccccc1)S(=O)(=O)c1ccc(Cl)c(C(=O)NCc2ccccc2CN2CCCC2)c1,-65.9%
25,C=CCn1c(NCc2ccccc2OC)nc2ccccc21,-18.9%
26,COc1ccc(S(=O)(=O)CC(=O)c2cc3cccc(C)c3oc2=O)cc1,5.51%
